Assay results reported in the supplement of paper PMC10849652.
The full data set covers some 7,900 targets. This sample favours those with a hit. About 0.6% of all pairs of compound and target were hits. Unmarked numbers belong to inactive results.

Tests used:
Test in all cases: log2 fold change, soluble protein after heating vs DMSO (PISA); higher = thermal stabilisation; K562 cells, 10 uM, 30 min; active = over 0.2 and 3.5 SD of the protein, either way, in both replicates (recomputed)
[1] = compound: CC1=C(C=C(C=C1)NC(=O)C2=CC(=CC=C2)C(C)(C)C#N)NC3=CC4=C(C=C3)N=CN(C4=O)C
Method in brief: (§1)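 K562 cells at 2×10^6 cells/mL were treated with 10 μM compound for 30 min. Aliquots were heated for 3 min across 48°C-58°C, pooled, and extracted in PBS with 0.5% NP-40 at 4°C; soluble protein was the supernatant after 21,000xg for 90 min. Soluble protein was quantified by TMTpro 16plex LC-MS/MS with channel sums equalised, and reported as log2 fold change in thermal stability against DMSO controls, with values from duplicates.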

[2] = compound: CC1=C(C=C(C=C1)NC(=O)C2=CC(=CC=C2)N(C)C)NC(=O)C3=CC=C(C=C3)O
Method in brief: as §1

[3] = compound: CC1=CC=C(C=C1)SC2=C3C=C(SC3=CN=C2)C(=O)N
Method in brief: as §1

[4] = compound: CC1=NC(=CC=C1)C2=C(N=C(N2)C(C)(C)C)C3=CC4=NC=CN=C4C=C3
Method in brief: as §1

Nexturastat A = compound: CCCCN(Cc1ccc(C(=O)NO)cc1)C(=O)Nc1ccccc1 [Nexturastat A]
Method in brief: as §1

vemurafenib = compound: CCCS(=O)(=O)Nc1ccc(F)c(C(=O)c2c[nH]c3ncc(-c4ccc(Cl)cc4)cc23)c1F [vemurafenib]
Method in brief: as §1

[5] = compound: CCCS(=O)(=O)Nc1ccc(F)c(C(=O)c2c[nH]c3ncc(Cl)cc23)c1F
Method in brief: as §1

[6] = compound: CCCc1cc(C)[nH]c(=O)c1CNC(=O)c1cc(-c2ccnc(N3CCN(C)CC3)c2)cc2c1cnn2C(C)C
Method in brief: as §1

givinostat = compound: CCN(CC)Cc1ccc2cc(COC(=O)Nc3ccc(C(=O)NO)cc3)ccc2c1 [givinostat]
Method in brief: as §1

barasertib = compound: CCN(CCCOc1ccc2c(Nc3cc(CC(=O)Nc4cccc(F)c4)[nH]n3)ncnc2c1)CCOP(=O)(O)O [barasertib]
Method in brief: as §1

[7] = compound: CC[C@@H]1C(=O)N(C)c2cnc(Nc3ccc(C(=O)NC4CCN(C)CC4)cc3OC)nc2N1C1CCCC1
Method in brief: as §1

volasertib = compound: CC[C@@H]1C(=O)N(C)c2cnc(Nc3ccc(C(=O)N[C@H]4CC[C@H](N5CCN(CC6CC6)CC5)CC4)cc3OC)nc2N1C(C)C [volasertib]
Method in brief: as §1

[8] = compound: CC[C@H](C)N1C=C(C2=C(C=C(C=C21)C3=CN=C(C=C3)N4CCNCC4)C(=O)NCC5=C(C=C(NC5=O)C)C)C
Method in brief: as §1

epoxomicin = compound: CC[C@H](C)[C@@H](C(=O)N[C@@H]([C@@H](C)O)C(=O)N[C@@H](CC(C)C)C(=O)[C@]1(CO1)C)NC(=O)[C@H]([C@@H](C)CC)N(C)C(=O)C [epoxomicin]
Method in brief: as §1

[9] = compound: CCn1c(C(=O)N(C2CC2)C2CC2)cc2c3c(ncn3C)c(Nc3cc(C)n(C)n3)nc21
Method in brief: as §1

[10] = compound: CCn1cc(-c2ccnc3[nH]c(-c4cccc(CN(C)C)c4)cc23)c(-c2ccc(NC(=O)N(C)C)cc2)n1
Method in brief: as §1

[11] = compound: CN(C)CC(=O)Nc1ccc2[nH]c(=O)c3ccccc3c2c1
Method in brief: as §1

rosiglitazone = compound: CN(CCOC1=CC=C(C=C1)C[C@H]2C(=O)NC(=O)S2)C3=CC=CC=N3 (racemic) [rosiglitazone]
Method in brief: as §1

[12] = compound: CN1C2=C(C3=C1C(=O)N(N=C3)CC4=CC(=CC=C4)N)SC(=C2)S(=O)C
Method in brief: as §1

[13] = compound: CN1CCC(CNc2ccc3ncc(-c4cccc(OC(F)(F)F)c4)n3n2)CC1
Method in brief: as §1

UniProt A5PLN9, sequence (A5PLN9 whole entry, looked up): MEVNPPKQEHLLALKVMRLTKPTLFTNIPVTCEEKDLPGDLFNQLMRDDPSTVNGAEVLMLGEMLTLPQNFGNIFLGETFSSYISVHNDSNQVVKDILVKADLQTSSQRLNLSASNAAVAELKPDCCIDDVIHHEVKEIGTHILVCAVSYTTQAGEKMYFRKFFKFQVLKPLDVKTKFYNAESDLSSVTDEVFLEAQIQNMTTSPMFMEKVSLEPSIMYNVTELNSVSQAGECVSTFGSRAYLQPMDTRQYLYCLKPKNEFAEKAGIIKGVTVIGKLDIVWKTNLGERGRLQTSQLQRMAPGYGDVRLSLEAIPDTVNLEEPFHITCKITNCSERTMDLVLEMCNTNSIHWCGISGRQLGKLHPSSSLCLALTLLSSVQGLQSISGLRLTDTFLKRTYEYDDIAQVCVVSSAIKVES
UniProt O00258, sequence (O00258 whole entry, looked up): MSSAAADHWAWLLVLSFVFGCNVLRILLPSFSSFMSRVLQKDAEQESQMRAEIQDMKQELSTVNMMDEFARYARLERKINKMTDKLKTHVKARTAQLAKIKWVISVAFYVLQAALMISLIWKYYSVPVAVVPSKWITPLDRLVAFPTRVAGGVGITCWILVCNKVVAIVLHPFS
UniProt O14773, sequence (O14773 whole entry, looked up): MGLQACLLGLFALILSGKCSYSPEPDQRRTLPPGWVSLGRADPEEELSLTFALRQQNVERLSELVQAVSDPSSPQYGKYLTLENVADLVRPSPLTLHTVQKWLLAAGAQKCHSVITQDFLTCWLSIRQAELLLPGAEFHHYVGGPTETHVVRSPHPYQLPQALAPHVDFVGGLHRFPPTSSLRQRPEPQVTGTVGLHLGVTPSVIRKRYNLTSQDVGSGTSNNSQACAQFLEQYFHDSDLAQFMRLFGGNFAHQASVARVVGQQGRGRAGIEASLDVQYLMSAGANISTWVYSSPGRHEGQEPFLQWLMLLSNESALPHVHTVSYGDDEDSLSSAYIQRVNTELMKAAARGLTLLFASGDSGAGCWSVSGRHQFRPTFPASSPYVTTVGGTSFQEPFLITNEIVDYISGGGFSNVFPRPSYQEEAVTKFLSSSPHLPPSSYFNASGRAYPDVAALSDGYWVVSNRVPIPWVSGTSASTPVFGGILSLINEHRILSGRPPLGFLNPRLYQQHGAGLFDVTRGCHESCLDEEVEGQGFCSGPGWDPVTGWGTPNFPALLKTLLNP
UniProt Q99816, sequence (Q99816 whole entry, looked up): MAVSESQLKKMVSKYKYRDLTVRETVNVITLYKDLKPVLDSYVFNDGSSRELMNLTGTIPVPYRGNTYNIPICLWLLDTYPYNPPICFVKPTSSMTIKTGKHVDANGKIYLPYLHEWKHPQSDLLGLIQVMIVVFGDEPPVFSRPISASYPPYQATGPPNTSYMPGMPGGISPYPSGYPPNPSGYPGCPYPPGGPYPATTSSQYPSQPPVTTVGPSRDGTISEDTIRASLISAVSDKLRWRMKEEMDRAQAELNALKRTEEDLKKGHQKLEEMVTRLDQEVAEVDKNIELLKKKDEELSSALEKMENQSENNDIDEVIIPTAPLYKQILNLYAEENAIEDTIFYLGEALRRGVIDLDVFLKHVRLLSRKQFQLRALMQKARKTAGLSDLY
UniProt A6NHL2, sequence (A6NHL2 whole entry, looked up): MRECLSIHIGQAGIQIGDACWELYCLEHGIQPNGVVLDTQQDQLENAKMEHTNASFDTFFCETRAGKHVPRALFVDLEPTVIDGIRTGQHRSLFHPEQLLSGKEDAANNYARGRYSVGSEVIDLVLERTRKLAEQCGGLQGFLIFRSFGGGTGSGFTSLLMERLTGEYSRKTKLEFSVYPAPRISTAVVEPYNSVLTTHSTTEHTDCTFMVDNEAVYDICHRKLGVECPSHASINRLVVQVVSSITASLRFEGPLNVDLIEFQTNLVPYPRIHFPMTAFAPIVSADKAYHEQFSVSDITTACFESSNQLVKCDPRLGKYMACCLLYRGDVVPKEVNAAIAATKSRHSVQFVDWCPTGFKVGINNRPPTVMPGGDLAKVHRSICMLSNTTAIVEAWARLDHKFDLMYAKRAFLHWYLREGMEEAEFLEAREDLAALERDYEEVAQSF
UniProt Q9UEU0, sequence (Q9UEU0 whole entry, looked up): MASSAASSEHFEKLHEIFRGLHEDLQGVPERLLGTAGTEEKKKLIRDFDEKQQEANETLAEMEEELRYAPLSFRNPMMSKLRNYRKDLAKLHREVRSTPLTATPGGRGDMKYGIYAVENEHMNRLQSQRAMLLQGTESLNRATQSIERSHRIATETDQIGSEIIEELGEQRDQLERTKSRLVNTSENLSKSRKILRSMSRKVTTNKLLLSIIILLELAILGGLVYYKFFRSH
UniProt Q86Y07, sequence (Q86Y07 whole entry, looked up): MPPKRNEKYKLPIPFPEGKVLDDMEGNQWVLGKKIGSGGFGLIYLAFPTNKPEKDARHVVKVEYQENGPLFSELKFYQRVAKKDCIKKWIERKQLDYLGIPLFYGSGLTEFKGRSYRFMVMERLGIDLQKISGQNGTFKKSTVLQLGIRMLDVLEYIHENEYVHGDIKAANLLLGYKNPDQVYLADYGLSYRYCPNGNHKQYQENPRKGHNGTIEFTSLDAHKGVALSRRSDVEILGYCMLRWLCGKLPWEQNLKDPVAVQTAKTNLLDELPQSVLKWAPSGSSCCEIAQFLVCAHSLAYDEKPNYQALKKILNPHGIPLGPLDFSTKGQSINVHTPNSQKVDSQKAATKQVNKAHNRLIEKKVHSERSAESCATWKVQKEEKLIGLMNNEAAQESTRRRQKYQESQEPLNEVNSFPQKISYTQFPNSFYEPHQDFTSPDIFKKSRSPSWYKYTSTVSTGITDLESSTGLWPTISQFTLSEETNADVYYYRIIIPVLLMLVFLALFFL
UniProt Q9Y5K5, sequence (Q9Y5K5 whole entry, looked up): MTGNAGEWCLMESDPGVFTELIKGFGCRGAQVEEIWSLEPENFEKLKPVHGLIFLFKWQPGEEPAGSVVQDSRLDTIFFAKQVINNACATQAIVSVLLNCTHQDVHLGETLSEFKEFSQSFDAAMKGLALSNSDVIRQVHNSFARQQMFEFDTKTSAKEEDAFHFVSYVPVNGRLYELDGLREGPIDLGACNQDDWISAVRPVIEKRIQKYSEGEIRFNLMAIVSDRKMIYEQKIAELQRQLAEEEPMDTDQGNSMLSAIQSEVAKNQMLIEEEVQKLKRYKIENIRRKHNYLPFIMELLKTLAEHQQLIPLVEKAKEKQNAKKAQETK
UniProt Q53S58, sequence (Q53S58 whole entry, looked up): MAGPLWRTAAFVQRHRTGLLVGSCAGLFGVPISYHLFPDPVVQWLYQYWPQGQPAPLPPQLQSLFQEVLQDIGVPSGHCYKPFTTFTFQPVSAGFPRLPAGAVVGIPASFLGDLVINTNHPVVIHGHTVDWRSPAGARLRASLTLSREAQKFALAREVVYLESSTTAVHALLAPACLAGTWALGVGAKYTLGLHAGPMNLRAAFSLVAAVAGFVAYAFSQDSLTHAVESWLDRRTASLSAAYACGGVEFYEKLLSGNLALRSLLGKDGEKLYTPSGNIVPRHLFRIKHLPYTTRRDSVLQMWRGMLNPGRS
UniProt Q9Y3C0, sequence (Q9Y3C0 whole entry, looked up): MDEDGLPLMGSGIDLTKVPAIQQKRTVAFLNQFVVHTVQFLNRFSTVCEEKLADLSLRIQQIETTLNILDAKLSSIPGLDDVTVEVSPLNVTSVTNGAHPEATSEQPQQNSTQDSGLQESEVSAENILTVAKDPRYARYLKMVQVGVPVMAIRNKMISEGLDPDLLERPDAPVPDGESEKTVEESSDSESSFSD
UniProt Q9H3M7, sequence (Q9H3M7 whole entry, looked up): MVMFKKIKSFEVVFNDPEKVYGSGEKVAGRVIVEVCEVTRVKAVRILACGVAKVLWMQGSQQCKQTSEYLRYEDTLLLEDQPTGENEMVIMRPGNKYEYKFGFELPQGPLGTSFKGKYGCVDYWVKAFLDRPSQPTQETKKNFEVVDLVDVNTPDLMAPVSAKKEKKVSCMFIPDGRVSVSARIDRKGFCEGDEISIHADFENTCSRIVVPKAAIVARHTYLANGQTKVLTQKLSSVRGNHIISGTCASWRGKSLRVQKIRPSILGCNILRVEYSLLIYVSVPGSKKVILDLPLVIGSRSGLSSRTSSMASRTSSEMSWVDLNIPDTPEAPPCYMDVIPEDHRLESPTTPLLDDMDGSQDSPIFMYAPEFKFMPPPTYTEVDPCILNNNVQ

Target | log2 fold change [1] | log2 fold change [2] | log2 fold change [3] | log2 fold change [4] | log2 fold change (Nexturastat A) | log2 fold change (vemurafenib) | log2 fold change [5] | log2 fold change [6] | log2 fold change (givinostat) | log2 fold change (barasertib) | log2 fold change [7] | log2 fold change (volasertib) | log2 fold change [8] | log2 fold change (epoxomicin) | log2 fold change [9] | log2 fold change [10] | log2 fold change [11] | log2 fold change (rosiglitazone) | log2 fold change [12] | log2 fold change [13]
VTI1B (UniProt Q9UEU0) | -0.038 | 0.006 | -0.008 | -0.014 | 0.036 | -0.03 | 0.009 | -0.034 | -0.04 | -0.007 | -0.028 | -0.066 | -0.037 | -0.057 | 0.036 | -0.018 | -0.009 | 0.006 | 0.018 | -0.331 (active)
VRK2 (UniProt Q86Y07) | -0.072 | -0.05 | 0.01 | 0.015 | 0.04 | 0.006 | 0.044 | 0.025 | 0.03 | 0.01 | 0.034 | -0.049 | 0.054 | 0.021 | -0.072 | -0.005 | -0.009 | 0.019 | -0.04 | 0.229 (active)
TPP1 (UniProt O14773) | 0.006 | 0.037 | 0.02 | 0.03 | -0.007 | -0.006 | -0.021 | 0 | -0.015 | -0.018 | -0.647 (active) | -1.09 (active) | -0.002 | 0.019 | 0.033 | -0.117 | 0.007 | 0.007 | -0.001 | -0.569 (active)
TUBAL3 (UniProt A6NHL2) | 0.152 | -0.062 | 0.005 | 0.094 | -0.106 | 0.121 | -0.033 | -0.207 | 0.006 | -0.028 | 0.144 | -0.497 | -0.052 | -0.11 | -0.023 | -0.013 | -0.061 | 0.139 | 0.03 | -0.067
WASHC3 (UniProt Q9Y3C0) | 0.011 | 0.015 | 0.049 | -0.008 | -0.051 | 0.005 | -0.006 | -0.08 | 0.004 | 0.017 | -0.015 | -0.066 | -0.058 | 0.067 | -0.025 | 0.007 | -0.002 | 0.026 | -0.03 | -0.245 (active)
TRAPPC13 isoform 5 (UniProt A5PLN9) | 0.022 | 0.008 | 0.006 | 0.043 | 0.024 | 0.074 | 0.113 | 0.095 | 0.025 | 0.002 | -0.055 | -0.34 | 0.044 | -0.014 | -0.072 | -0.068 | 0.078 | 0.087 | 0.042 | -0.187
WRB (UniProt O00258) | -0.046 | -0.11 | -0.007 | -0.023 | -0.25 (active) | 0.108 | -0.037 | -0.074 | 0.032 | -0.014 | 0.011 | 0.057 | -0.071 | -0.059 | -0.021 | -0.02 | -0.024 | -0.025 | 0.029 | -0.016
TOE1 (UniProt Q96GM8) | 0.099 | 0.056 | -0.012 | -0.109 | 0.078 | -0.016 | 0.048 | 0.059 | -0.055 | -0.063 | 0.067 | 0.154 | -0.023 | -0.148 | -0.067 | 0.035 | -0.043 | -0.03 | 0.107 | 0.35 (active)
TSG101 (UniProt Q99816) | 0 | -0.011 | -0.001 | 0.025 | -0.017 | 0.021 | 0.024 | -0.057 | 0.035 | 0.046 | -0.137 | -0.268 (active) | 0.036 | 0.065 | -0.011 | -0.021 | 0.002 | 0.023 | -0.018 | -0.124
UCHL5 (UniProt Q9Y5K5) | 0.014 | -0.07 | 0.019 | 0.053 | 0.048 | 0.075 | 0.08 | 0.003 | 0.057 | 0.024 | -0.113 | -0.295 (active) | 0.074 | 0.116 | -0.017 | -0.028 | 0.04 | 0.03 | -0.003 | -0.099
TXNIP (UniProt Q9H3M7) | -0.04 | 0.003 | -0.115 | 0.034 | 0.177 | -0.005 | -0.079 | 0.001 | -0.06 | 0.033 | 0.112 | 0.021 | 0.053 | 0.054 | 0.212 | -0.066 | -0.026 | 0.036 | -0.07 | -0.793 (active)
TMEM177 (UniProt Q53S58) | 0.043 | 0.045 | -0.008 | 0.048 | -0.092 | 0.05 | 0.05 | -0.038 | 0.005 | -0.019 | -0.092 | 0.051 | 0.047 | -0.052 | 0.002 | 0.048 | 0.219 | 0.035 | -0.103 | -0.075
